# According to PubChem BioAssay AID1259422 (The Scripps Research Institute Molecular Screening Center, 2018):
# Values joined by “and” are separate entries in the source; they are usually repeats but may differ in a detail not shown here. Equal values may be shown once. The whole screen tested about 640,000 compounds, of which about 9,300 (1.5%) were called active. Cut-off read from the data, not from the text of the source: active = inhibition above about 32%; inactive = the rest. The entries come from a sample that favours actives as a whole.
# Assay: TEAD-YAP interaction inhibition, primary screen, TEAD-YAP interaction inhibitor project, luminescence, HEK-TIYL cells (AID 1259422);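 note: 0% = median of test compound wells and 100% = reference inhibitor wells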
# Details: TEAD-Gal4/YAP UAS-luciferase luminescence, at 9.12 µM, stronger effect = higher value
row,SMILES,inhibition
1,COC(=O)c1ccccc1Nc1c(-c2ccc(C)c(C)c2)c(=O)c1=O,5.02% (inactive)
2,NC(=O)c1ccc(C(=O)N2CCC3(CC2)NC(=O)c2ccccc2O3)c(F)c1,9.77% (inactive)
3,COc1ccc2nc3c(nc2c1)C(=O)c1ccccc1C3=O,-19.6% (inactive)
4,Cc1cc(NCc2ccccc2)nc(N2CCN(Cc3ccc4c(c3)OCO4)CC2)n1,3.95% (inactive)
5,O=C(COc1ccc(CO)cc1)Nc1ccc(Cl)c(Cl)c1,-15.9% (inactive)
6,COc1cccc(/C=N/NC(=O)CNc2cccc(C)c2)c1O,13.4% (inactive)
7,Nc1nnc(SCC(=O)NC2CCCc3ccccc32)s1 (configuration not stated),0.12% (inactive)
8,COC(=O)c1c(OCCN2CCCC2=O)cc(=O)n2c1CCN(CC(C)C)CC2,-5.77% (inactive)
9,COc1ccc(-c2nc(NCCN3CCOCC3)c3ncn(-c4ccccc4)c3n2)cn1,59.2% (active)
10,Cn1ncc(Cl)c1-c1nc2ccccc2[nH]1,-8.92% (inactive)
11,O=C(CN1C(=O)c2ccccc2S1(=O)=O)N1CCc2ccccc21,73.9% (active)
12,CCOC(=O)C1=C(C)NC2=C(C(=O)CC(c3ccccc3)C2)C1c1ccccn1 (configuration not stated),11.1% (inactive) and 10.6% (inactive)
13,N#Cc1ccc(C23CC4CC(CC(C4)C2)C3)nc1SCC(=O)Nc1nc2ccccc2s1,3.55% (inactive)
14,COc1ccc(S(=O)(=O)NCCCNS(=O)(=O)c2ccc(OC)cc2)cc1,5.92% (inactive)
15,C#Cc1cccc(NC(=O)c2ccc(-c3ccccc3)cc2)c1,-53.1% (inactive)
16,CCOc1ccc(-n2c(SCc3cc(C(C)=O)ccc3OC)nc3c(sc(=S)n3-c3ccccc3)c2=O)cc1,-3.25% (inactive)
17,CSCCC(=O)Nc1ccc(Cl)cc1,2.57% (inactive)
18,O=C(COC(=O)c1cc(-c2ccccc2)nc2ccccc12)c1ccccc1,-10% (inactive)
19,Cn1ncc([N+](=O)[O-])c1C(=O)Nc1ccc2nc(NC(=O)C3CCCCC3)sc2c1,66.2% (active)

row,SMILES,inhibition
1,CCOc1ccc(-c2c(C#N)c(N)nc(OC)c2C#N)cc1,-17.1% (inactive)
2,COCCCNC(=O)/C(C#N)=C/c1ccc(-c2cccc(Cl)c2Cl)o1,1.01% (inactive)
3,Cc1ccc(C(C)C)c(OC(=O)c2cc(-c3ccc(Cl)cc3)nc3ccc(C)cc23)c1,-8.87% (inactive)
4,O=C(/C=C/c1cccs1)N1CC[C@@H]2[C@H](CCCN2C(=O)c2ccc3[nH]ccc3c2)C1,-4% (inactive)
5,COc1ccc(-n2ncc3c(Nc4ccc(F)c(Cl)c4)ncnc32)cc1,13.3% (inactive)
6,C=CCn1c(C)cc(C2=NNC(=NCC)SC2)c1C,99.6% (active)
7,COc1ccc(N=C2SC(C(=O)NCCc3ccccc3)CC(=O)N2CCc2ccc(OC)c(OC)c2)cc1 (configuration not stated),7.83% (inactive)
8,CC(=O)N(C1=C(N2CCN(C)CC2)C(=O)c2ccccc2C1=O)c1cc(C)cc(C)c1,53.9% (active)
9,CCCCNC(=O)C(=O)NCCC1CCCCN1S(=O)(=O)c1ccc(C)cc1 (configuration not stated),50.6% (active)
10,O=c1oc2cc(Cl)ccc2n1C(c1ccccc1)(c1ccccc1)c1ccccc1,-6.71% (inactive)
11,Cc1ccc(/C=C/C(=O)N2CCN(c3ccc([N+](=O)[O-])cc3)CC2)cc1,2.02% (inactive)
12,O=C(c1ccc([N+](=O)[O-])cc1)N1CCN(c2cccc(Cl)c2)CC1,-1.04% (inactive)
13,O=C(/C=C\c1ccccc1)Nc1cc2ccccc2cc1NC(=O)/C=C/c1ccccc1,-0.29% (inactive)
14,Cc1cccc(N2C(N)=C(C#N)C(c3ccc(F)cc3)C3=C2CC(C)(C)CC3=O)c1 (configuration not stated),-0.79% (inactive)
15,CCN(CC)CCNC(=O)c1ccc(Nc2cc(Nc3ccccc3C(=O)NC)c(C(F)(F)F)cn2)c(C)c1,84.7% (active)
16,CC(C)n1cnc2c(NC3CC3)nc(-c3ccc(N4CCOCC4)nc3)nc21,1.84% (inactive)
17,CCCC(=O)Nc1ccccc1C(=O)O,-0.09% (inactive)
18,CC(=O)N1CCC(N(C(=O)C2CC2)c2ccc3c(c2)CCN3C(C)=O)CC1,46.4% (active)
19,Cc1nc(-c2ccc(NC(=O)c3cccc(Br)c3)cc2)cs1,-71.4% (inactive)

row,SMILES,inhibition
1,OC1CCN(c2ccnc3c(-c4ccoc4)cnn23)CC1,-22.8% (inactive)
2,COc1ccc(-c2nc3sc(-c4ccc(OC)cc4)nc3s2)cc1,-1.58% (inactive)
3,CCN1C(=O)S/C(=C/c2cc(C)n(-c3cccnc3)c2C)C1=O,50.4% (active)
4,O=C(NCCc1ccccc1)c1ccc(C(=O)c2ccccc2)o1,-31.4% (inactive)
5,CC(=O)Oc1cccc(C(=O)Nc2ccccc2Br)c1,14.5% (inactive)
6,FC(F)(F)c1cnc(Nc2ccc(N3CCOCC3)cc2)cc1-n1ncc2ccccc21,-4.45% (inactive)
7,Cc1c(C(=O)Nc2ccc3c(c2)Cc2ccccc2-3)oc2ccccc12,-8.71% (inactive)
8,CCCOC(=O)C1=C(C)NC2=C(C(=O)CC(C)(C)C2)C1c1cccs1 (configuration not stated),-1.04% (inactive) and 6.64% (inactive)
9,COc1ccc(/C=N/N=C2/NC(=O)CS2)c(OC)c1,-13.7% (inactive)
10,Cc1ccc(N2C(=O)c3cccc4c(Br)c([N+](=O)[O-])cc(c34)C2=O)c(C)c1,6.15% (inactive)
11,O=S(=O)(c1ccc2c(c1)OCCCO2)N1CCCc2ccccc21,63.8% (active)
12,C=CCN(CC=C)C(=O)/C=C/c1cccc([N+](=O)[O-])c1,7.6% (inactive)
13,CCOC(=O)c1c(NC(=O)c2cccc(C)c2)sc2c1CCC2,1.21% (inactive)
14,CCc1nc(SCC(N)=O)c2c3c(sc2n1)CCCC3,-22.7% (inactive)
15,Cc1nc2ccccn2c1C(=O)NCc1ccc(Oc2ccccc2)cc1,62.4% (active)
16,CCc1ccc(CC(=O)N2CC(=O)Nc3ccccc32)cc1,49.8% (active)
17,CCOC(=O)c1c(NC(=S)NC(=O)c2ccccc2)sc2c1CC(C)(CC)OC2 (configuration not stated),8.08% (inactive)
18,COc1ccc(CNc2nc(-c3ccccc3)nc3c2ncn3C(C)C)cc1,-3.1% (inactive)
19,Cc1ccc2cc(CN(CCCO)S(=O)(=O)c3ccccc3[N+](=O)[O-])c(=O)[nH]c2c1,-39.4% (inactive)
